Assay outcomes (PubChem BioAssay)
Shown are actives, neighbours in structure and some others; about 9.4% of the full set was active somewhere.
AMA1-RON2 inh – disrupts binding of P. falciparum AMA1 to RON2; AlphaScreen AMA1-biotinylated RON2 peptide binding; Potency, µM (series often up to 58.2 µM), actives largely listed as inhibitors; 360,000 compounds, 0.2% hits; AID 720542; also: nearly all actives have a fitted effect of over 45% in size
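AMA1 (3D7) with his tag at 25 nM final met compounds first, then biotinylated RON2 peptide at 25 nM; detection used donor plus acceptor beads, 10 µg/mL apiece, read by AlphaScreen after 30 min at room temperature.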
SARS PLpro yeast – SARS-CoV PLP inhibition in yeast | S. cerevisiae expressing SARS-CoV PLpro, growth rescue | Potency, µM (titrated, usually from 32.9 µM), usual class: activators | 330,000 compounds, 0.19% hits; calls by dose curve; also: nearly all actives have a fitted effect of over 55% in size
Pf growth 48h – P. falciparum growth inhibition at 48 hours (one generation); Potency, µM (highest dose often 28.7 µM), hits mostly inhibitors; 310,000 compounds, 5.9% hits; P. falciparum luciferase growth in erythrocytes, 48 h
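Luminescence readout; reporter = integrated firefly luciferase in P. falciparum. RBC culture at 2% hematocrit, 0.1% parasitemia final, 37 C/5% CO2; decreased signal taken as growth inhibition.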
Pf growth 96h – inhibits malaria parasite growth, 96 h. P. falciparum luciferase reporter growth, 96 h. AID 504834. 320,000 compounds, 6.9% hits. Potency, µM (doses to about 28.7 µM), hits mostly inhibitors
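Compounds incubated with erythrocytes infected by luciferase-expressing P. falciparum (2% hematocrit, 0.05% parasitemia final) for 96 hours, 37 C in 5% CO2. Growth inhibition scored as decreased luciferase luminescence.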
Hits are given with their value; 0 = inactive; ? = inconclusive; - = not tested or not shown; [ ] = dose if it differs, or a comment. Unless noted, calls follow the shape of the dose curve; as a rule, active = well fitted curve in the direction sought with a large enough effect; inconclusive = small, poorly fitted or top-dose-only effect, or another doubt; inactive = no such curve, though single readings can be large; an effect the other way counts as inactive or inconclusive.

SMILES | AMA1-RON2 inh | SARS PLpro yeast | Pf growth 48h | Pf growth 96h
Cc1ccc(N2CCN(c3ccc(NCc4nc5ccccc5n4C)cc3)CC2)cc1 | 0 | 0 | 13.1µM | 5.22µM
CC(=O)N1CCc2c(sc(NC(=O)Cc3ccccc3)c2C#N)C1 | 0 | 0 | 0 | 0
COc1ccc(NC(=O)c2cc(-c3cc(C)c(C)cc3O)n[nH]2)c(OC)c1 | 0 | 0 | 0[0.00184 µM] | ?
CCn1c(-c2ccccc2)c(C(=O)CC#N)c2ccccc21 | 0 | 0 | ? | ?
Cc1ccsc1CNc1ncnc2ccc(-c3c(C)noc3C)cc12 | - | 0 | - | -
Cc1sc2nc(SCCN(C)C)n(-c3ccccc3)c(=O)c2c1-c1ccc(F)cc1 | 0 | 0 | 10µM | ?
Cc1cc(OCc2nc(-c3cccnc3)no2)c(C)cc1Br | 0 | 0 | 0 | 0
CC(=O)C1=C(O)CC(c2ccccc2)CC1=NCCc1c(C)[nH]c2ccccc12 (stereo not given) | 0 | 0 | 7.4µM | 0
CC(=O)Nc1ccc(-c2nnc(SCC(=O)NCc3ccco3)n2C)cc1 | 0 | 0 | - | 6.6µM
Cc1nc(NCc2ccccc2)sc1C(=O)Nc1ccccc1 | 0 | 0 | 0 | 0
O=C(Nc1ccc(Br)cc1)C1C2C=CC3(O2)C1C(=O)N(CCN1CCOCC1)C3C(=O)NC1CCCCC1 (stereo not given) | 0 | 0 | 0 | 10µM
O=C1C2C3C=CC([C@@H]2C(=O)N1Cc1cccnc1)C31CC1 (stereo not given in full) | 0 | 0 | 0 | 0
COc1ccccc1/C=C(\NC(=O)c1ccccc1)C(=O)NCc1ccco1 | 0 | 0 | 0 | 0
CCOC(=O)c1c(NC(=O)c2ccco2)sc(C(=O)N2CCCC2)c1C | 0 | 0 | 0 | 0
O=C(CNC(=S)N(Cc1ccccc1Cl)C1CCCC1)NCCN1CCOCC1 | 0 | 0 | 10µM | 0
COc1ccc(C2NN=C(c3ccc(C)cc3)S2)cc1OC (stereo not given) | 0 | 0 | 0 | 1.85µM
Brc1ccc2c(c1)CN1CCCC1=N2 | 0 | 0 | 10.4µM | ?
C=CCNC(=O)/C(C#N)=C/c1ccccc1[N+](=O)[O-] | 0 | 0 | 0 | 0
CCOC(=O)C1=C(CC)OC(N)=C(C#N)C1c1ccsc1 (stereo not given) | 0 | 0 | 0 | 13µM
CCn1c2ccccc2c2cc(Nc3cc(C)nc4ncnn34)ccc21 | 0 | 0 | 0.074µM | 0
CN(C)S(=O)(=O)c1ccc(N2CCCC2)c(C(=O)Nc2ccccc2Br)c1 | 0 | 0 | 13µM | 15µM
O=C(NCc1cccnc1)/C(=C\c1ccc(-c2cccc(Cl)c2)o1)S(=O)(=O)c1ccccc1 | 0 | ? | 9.28µM | ?
CCN(CC)S(=O)(=O)c1ccc(C(=O)NCC(c2cccs2)N2CCOCC2)cc1 (stereo not given) | 0 | 0 | 0 | ?
Cc1c(O)c(CN(C)C)cc2c1oc(=O)c1ccccc12 | 0 | 0 | 4.15µM | 2.08µM
CSCc1c(C(=O)N2CCCc3ccccc32)oc2ccccc12 | ? | 0 | 12µM | 0
SMILES | AMA1-RON2 inh | SARS PLpro yeast | Pf growth 48h | Pf growth 96h
CNC(=O)C(=O)NCC1OCCCN1S(=O)(=O)c1ccc(F)cc1C (stereo not given) | 0 | 0 | 0 | 0
CCOC(=O)c1ccccc1NC(=O)c1cn(-c2ccc(OC)cc2)c(=O)c2ccccc12 | 0 | 0 | ? | 2.9µM
Cc1cccc(N2CCN(C(=O)NC3CCCCC3)CC2)c1C | 0 | 0 | 0 | 0
S=c1nc2ccccc2c2nc(-c3ccccc3Cl)[nH]n12 | 0 | 0 | 1.47µM | 1.65µM
COc1cccc(NC(=O)CSc2cccc[n+]2[O-])c1 | 0 | 0 | - | -
CCOc1ccccc1NC(=S)N1C2CCC1CC(NC(=O)NC13CC4CC(CC(C4)C1)C3)C2 (stereo not given) | 0 | 0 | ? | ?
O=c1nc(N2CCCC2)nc(Nc2ccccc2)[nH]1 | 0 | 0 | 0 | 15µM
O=C(C#Cc1ccccc1)Nc1ccccc1F | 0 | 0 | 0 | 9.3µM
COc1ccc(S(=O)(=O)NCC(c2ccco2)N2CCc3ccccc32)cc1 (stereo not given) | 0 | - | 9.3µM | ?
COc1cccc(CNc2ncnc3ccc(-c4c(C)noc4C)cc23)c1 | - | 0 | 4.15µM | 5.86µM
Cc1ccc(C(=O)NNC(=O)C2CCN(S(=O)(=O)c3ccc(C)cc3)CC2)cc1 | 0 | 0 | 2.6µM | 0
COc1cc(CC(=O)Nc2ccc(Cl)c(C(F)(F)F)c2)cc(OC)c1OC | 0 | 0 | ? | ?
Cn1c(=O)[nH]c(=O)c2c1nc(CN1CCN(c3ccc(F)cc3)CC1)n2CCc1ccccc1 | 0 | 0 | ? | 10.4µM
Oc1cc(Cl)ccc1Oc1ccc(Cl)cc1Cl | 0 | - | 9.53µM | 6.01µM
COCc1cc(C)nc(SCC(=O)NCc2ccco2)c1C#N | 0 | 0 | 0 | 9.28µM
CCOC(=O)[C@]12CCC=C1N(Cc1ccccc1)C(=O)[C@H](CC(=O)NCc1ccc(C)o1)C2 | 0 | - | - | -
Cn1c(CN2CCN(c3cccc(Cl)c3)CC2)nc2ccccc21 | 0 | ? | 13.1µM | ?
Cc1cc(/C=C2\C(=O)NC(=O)N(c3ccc(Br)cc3)C2=O)c(C)n1C | 0 | 0 | 0 | 0
CCCOc1ccc(C(=O)NNC(=S)NC(C)=O)cc1 | 0 | 0 | ? | 0.33µM
Cc1cccnc1NC(=O)CCCN1C(=O)c2ccccc2C1=O | 0 | 0 | 0 | -
CCOc1ccc(CN2CCN(CC3=Cc4cccc(OC)c4OC3)CC2CCO)cc1 (stereo not given) | 0 | 0 | 10µM | ?
CN1CCCC1(C)C(=O)NCc1ccc(F)cc1Cl (stereo not given) | 0 | - | - | -
COc1ccc(N(CC(=O)Nc2cccc(C)c2)S(=O)(=O)c2c(C)noc2C)cc1 | 0 | 0 | 0 | ?
CN(C)c1ncnc2c1ncn2C1OC(CO)C(O)C1O (stereo not given) | 0 | 0 | 0 | -
CC(=O)NCCN=Cc1sc2ccccc2c1O | 0 | 0 | 0 | 3.7µM
O=C(CSc1nc2ccccc2c(=O)n1CCC(=O)N1CCN(c2ccccc2)CC1)NCC1CCCO1 (stereo not given) | 0 | 0 | ? | ?
Cc1nnc(SCC(=O)c2c(N)n(C3CC3)c(=O)[nH]c2=O)n1C | 0 | 0 | - | -
COCCCNC1=C(C#N)C(=O)NC(c2cccc([N+](=O)[O-])c2)S1 (stereo not given) | 0 | - | - | -
CCC(C)N1C(=O)/C(=C/c2c(NCCCOC(C)C)nc3c(C)cccn3c2=O)SC1=S (stereo not given) | 0 | 0 | 1.2µM | ?
Cc1cc(-c2c(C)[nH]n(-c3ccccc3)c2=O)n[nH]1 | 0 | 0 | 0 | ?
